Inconclusive results are not listed. Active and inactive are the calls of the source.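 How the source made its calls: active means viability at or below 27.92% in each of two runs, the all-compound median minus 4 SD; inconclusive means no clear call, values can overlap the other calls; inactive means the rest.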

The experiment is described as follows: viability of PTEN-null HCT116 cells – cell-based, HCT116 clonal line, CellTiter-Glo, pilot screen (AID 824).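 Further: 0% = 20 µM Hyamine control and 100% = vehicle cell control.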 As to conditions: HCT116 PTEN-deleted viability, 60 h, at 10 µM, active compounds read low. (In general: ATP-based viability assays read luminescence as a measure of living cells.)
As a reminder, the viability is a read-out of living cells in per cent, often relative to untreated cells. For `Cc1cc2ncn(CC(O)COC3CCCCC3)c2cc1C` (stereo not given), the viability is 90.3% (inactive). Consider `CCOC(=O)c1sc(NC(=O)c2ccco2)nc1-c1ccccc1`, for which the viability was 95.5% (inactive). With `COc1ccc(S(=O)(=O)N2CCC(C(=O)Nc3cccc(Cl)c3)CC2)cc1OC` the figure was 78% (inactive); with `Cc1cccc(N(C)c2cc(C)nc3ncnn23)c1`, 99.6% (inactive).

With `CCOC(=O)C1CCCN(C(=O)Cn2sc3nc(C)cc(C)c3c2=O)C1` (stereo not given), the viability was 12.6% (active).

For the compound `CCc1ccc(NC(=O)CSc2nc3c(c(=O)n(C)c(=O)n3C)n2C)cc1`, the viability was 94.6% (inactive).

On to `COCCNC(=O)c1ccccc1NC(=O)C1COc2ccccc2O1` (stereo not given), for which the viability was 102% (inactive). With `COc1ccc(S(=O)(=O)Cc2ccc(C(=O)N3CCc4ccccc4C3)o2)cc1` the figure was 94.1% (inactive); with `CC1Cc2ccccc2N1C(=O)Cn1cnc2ccccc2c1=O` (stereo not given), 93.3% (inactive); with `Brc1cccc(-c2nc(-c3ccncc3)no2)c1`, 80% (inactive). For `COc1ccc(OC)c(NC(=O)NC2(C(F)(F)F)Oc3ccccc3O2)c1`, the viability is 71.5% (inactive).

Take `CC(C)c1ccc(NC(=O)c2cccnc2)cc1`: the viability was 94.3% (inactive).

As for `Cc1ccc2oc3c(c(=O)c2c1)C(c1cccs1)N(CCCN(C)C)C3=O` (stereo not given), the viability is 97.8% (inactive). With `COc1ccc(CC(=O)N2CC3(C)CC2CC(C)(C)C3)cc1OC` (stereo not given) the figure was 88.2% (inactive); with `COc1ccc(C2C(C(=O)c3ccco3)=C(O)C(=O)N2Cc2cccnc2)cc1OC` (stereo not given), 98.7% (inactive); with `COc1ccc(OCC(=O)OCCN2C(=O)c3ccccc3C2=O)cc1`, 106% (inactive). With `COc1ccc(C2C(C(=O)NCC3CCCO3)c3cc(OC)c(OC)cc3C(=O)N2C)cc1OC` (stereo not given) the figure was 99.7% (inactive); with `Cc1ccccc1CSc1nnc(-c2ccco2)n1Cc1ccco1`, 82.4% (inactive); with `Cc1nc(CNS(=O)(=O)c2ccccc2F)cs1`, 91.5% (inactive). Regarding `CC1CC(C(O)c2ccccn2)C(=O)C(C(O)c2ccccn2)C1` (stereo not given), the viability is 90.3% (inactive). Consider `CCCC(c1c(C)n(C)n(-c2ccccc2)c1=O)c1c(C)n(C)n(-c2ccccc2)c1=O`, for which the viability was 103% (inactive).

In the case of `CS(=O)(=O)N(Cc1ccc(C(=O)NCc2ccco2)cc1)c1ccccc1`, the viability is 100% (inactive). Regarding `CC(C)Cc1cc(C(=O)Nc2cc(Cl)ccc2Cl)no1`, the viability was 98% (inactive).

For the compound `Cc1cc(F)ccc1S(=O)(=O)Nc1c(C)n(C)n(-c2ccccc2)c1=O`, the viability is 93.7% (inactive). The same measure for `Cc1onc(-c2ccccc2)c1C(=O)Nc1cccc(C#N)c1`: 88.5% (inactive); for `O=C(c1ccccc1)c1ccc(OC(=O)N2CCOCC2)cc1`: 90.7% (inactive); for `COC(=O)CN1C(=O)CC(C)(C)Sc2ccccc21`: 101% (inactive). The same measure for `Cc1cc(C)cc(N(CC(=O)NCc2ccco2)S(=O)(=O)c2c(C)noc2C)c1`: 84.5% (inactive); for `COc1ccc(C)cc1NC(=O)CSc1nnc(-c2ccc(OC)c(OC)c2)n1N`: 98.9% (inactive). Regarding `Cn1c(=O)oc2cc(S(=O)(=O)N3CCCc4ccccc43)ccc21`, the viability was 23.5% (active). The same measure for `CC(C)(C)NC(=O)c1ccc(NC(=O)C2COc3ccccc3O2)cc1` (stereo not given): 96.4% (inactive); for `CC1CCCC(C)N1c1nnc(N)s1` (stereo not given): 102% (inactive); for `COc1ccc(-c2cc(N)n(S(=O)(=O)Cc3ccccc3)n2)c(OC)c1`: 96.8% (inactive). The same measure for `CC1CN(c2ncnc3c2cnn3-c2ccc(Cl)cc2)CC(C)O1` (stereo not given): 88.4% (inactive). The same measure for `NS(=O)(=O)c1ccc(CCNC(=O)C2CCCN(S(=O)(=O)c3cccnc3)C2)cc1` (stereo not given): 97.7% (inactive); for `O=C(O)c1ccc(NS(=O)(=O)c2cccc3cccnc23)cc1`: 94.1% (inactive). `Cc1ccc(C(=O)Nc2nc3ccccc3n2CCN2CCCC2)cc1`: the viability is 51.5% (inactive).

`CC(C)c1nnc(NC(=O)CSc2ncn[nH]2)s1`: the viability was 94.2% (inactive). With `Cc1cc(C)c(NC(=O)C(C)(C)C)c(Cl)c1` the figure was 86.2% (inactive); with `CCOc1ccc(Nc2cc(C)nc3nc(C)nn23)cc1`, 93.9% (inactive).

For the origin of these results see PubChem BioAssay.
